PLK1 PBD block: inhibitors of human PLK1 polo-box domain binding; P53350; AID 720504; Potency, µM, for inactives: max response, negative = inhibition, hits mostly inhibitors; Plk1 PBD binding of FITC phosphopeptide, fluorescence polarization; 360,000 compounds, 2.8% hits; further: potency means the concentration at half of the fitted maximal effect; series mostly up to about 57 µM; on the % scale 0 is the no-effect control and ±100 the full control effect; nearly all actives have a fitted effect of over 65% in size
HP1b chromo inh: blocks HP1-beta chromodomain binding to methylated histone tails; AlphaScreen HP1-beta / biotin-H3K9me3 peptide binding; Potency, µM (top dose mostly 114 µM), inactives show at the top dose activity change, negative = inhibition, most hits filed as inhibitors; 390,000 compounds, 0.56% hits; AID 540317; further: potency means the concentration at half of the fitted maximal effect; nearly all actives have a fitted effect of over 70% in size
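Compound inhibition of the preformed complex between 50 nM HP1-beta and 50 nM biotinylated H3K9me3 peptide was read by AlphaScreen. Buffer was PBS pH 7.4 with 0.01% Tween-20. Incubations ran 30 min at room temperature, with 10 ug/mL donor/acceptor beads.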
JMJD2A Tudor inh: blocks the human JMJD2A Tudor domain | O75164 | AlphaScreen JMJD2A-Tudor / H3K4me3 peptide binding | Potency, µM (top dose mostly 114 µM), inactives show at the top dose activity change, negative = inhibition, usual class: inhibitors | 390,000 compounds, 4.4% hits | AID 504339; further: potency means the concentration at half of the fitted maximal effect; on the % scale 0 is the no-effect control and ±100 the full control effect; nearly all actives have a fitted effect of over 50% in size
BAZ2B inh: blocks human BAZ2B; 360,000 compounds, 4.4% hits; AID 504333; Potency, µM (series often up to 114 µM), inactives show top-dose activity change, negative = inhibition, usual class: inhibitors; Q9UIF8; AlphaScreen BAZ2B-H3K14Ac peptide displacement; further: potency means the concentration at half of the fitted maximal effect; on the % scale 0 is the no-effect control and ±100 the full control effect; nearly all actives have a fitted effect of over 60% in size
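In this displacement format the biotinylated H3(5-23) peptide acetylated at Lys14 serves as ligand at 50 nM, with BAZ2B at 50 nM in PBS pH 7.4 containing 0.01% Tween-20. Donor and acceptor beads are 10 ug/mL final.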
G9a inh: blocks human histone lysine methyltransferase G9a. Potency, µM (doses to about 102 µM), for the others: at the top dose activity, negative = inhibition, usual class: inhibitors. Q96KQ7. 350,000 compounds, 8.8% hits. G9a H3K9 monomethylation, AlphaScreen, 2 h; further: potency means the concentration at half of the fitted maximal effect; on the % scale 0 is the no-effect control and ±100 the full control effect; nearly all actives have a fitted effect of over 75% in size
Target sequence (Q96KQ7 913-1193 limits assumed): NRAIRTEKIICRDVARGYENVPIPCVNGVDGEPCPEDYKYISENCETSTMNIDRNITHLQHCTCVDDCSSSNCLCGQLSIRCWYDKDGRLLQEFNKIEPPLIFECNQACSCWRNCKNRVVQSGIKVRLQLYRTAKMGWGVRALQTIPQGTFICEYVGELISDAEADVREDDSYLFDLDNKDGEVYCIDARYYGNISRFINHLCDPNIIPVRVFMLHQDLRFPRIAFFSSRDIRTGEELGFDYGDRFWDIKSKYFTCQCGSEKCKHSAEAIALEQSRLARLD
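Enzyme 20 nM + cpd, 15 min RT; add b-H3K9 pep 500 nM / SAM 20 uM; 2 h RT; anti-H3K9me1 Ab 0.5 ug/mL + SA donor / anti-rabbit acceptor beads 20 ug/mL each, 10 min; AlphaScreen read.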
PI5P4K alpha inh: PI5P4K alpha (human) kinase inhibition; 330,000 compounds, 1.2% hits; AID 652105; max response, %; PI5P4Kalpha enzyme, ADP-Glo luminescence, 60 min; active compounds read low; active means max response of -50% or lower; inconclusive means between -30% and -50%; inactive means -30% or higher; further: value at the top dose of about 77 µM; on the % scale 0 is the no-effect control and ±100 the full control effect
Target sequence (P48426 whole entry, looked up): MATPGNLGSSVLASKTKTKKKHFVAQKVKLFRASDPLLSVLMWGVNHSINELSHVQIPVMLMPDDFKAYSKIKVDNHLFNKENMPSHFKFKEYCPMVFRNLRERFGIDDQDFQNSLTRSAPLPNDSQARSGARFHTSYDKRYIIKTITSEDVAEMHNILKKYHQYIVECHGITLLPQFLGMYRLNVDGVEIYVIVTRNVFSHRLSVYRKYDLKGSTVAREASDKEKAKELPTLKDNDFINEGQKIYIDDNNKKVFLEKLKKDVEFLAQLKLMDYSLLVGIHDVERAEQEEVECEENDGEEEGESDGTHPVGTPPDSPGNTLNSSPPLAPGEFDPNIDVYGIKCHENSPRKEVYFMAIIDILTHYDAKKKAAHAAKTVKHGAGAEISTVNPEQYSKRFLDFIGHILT
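Human PI5P4Kalpha with substrate in 0.038 M HEPES pH 7.4, 0.28 mM EGTA, 0.1% CHAPS, 5% DMSO; reaction started with 5 microM ATP (final), 60 min at room temperature. ADP formed read by ADP-Glo luminescence.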
* hit, by the source's call; [ ] = dose if it differs, or a comment. Hits are enriched below; roughly 12% of the tested compounds scored in any of these assays. Unless noted, the call rests on the fitted dose curve; in most records, active means well fitted curve in the direction sought with a large enough effect; inconclusive means small, poorly fitted or top-dose-only effect, or another doubt; inactive means no such curve, though single readings can be large; an effect the other way counts as inactive or inconclusive.

CCOC(=O)c1c(Oc2ccc(C(=O)OC)cc2)nnc(-c2ccccc2)c1-c1ccccc1 was read as HP1b chromo inh 35%, JMJD2A Tudor inh -19%, BAZ2B inh -16% and G9a inh -26%[59 µM].
Screening Nc1ccc(N2CCN(c3ccc(F)cc3)CC2)cc1 returned PLK1 PBD block -10%, HP1b chromo inh inconclusive, JMJD2A Tudor inh inconclusive, BAZ2B inh 35µM* and PI5P4K alpha inh 1.
Cn1c(=O)n(C)c2cc(NC(=O)CCc3ccccc3)c(Br)cc21 was read as PLK1 PBD block 4%, HP1b chromo inh 30%, JMJD2A Tudor inh -3%, BAZ2B inh 50µM* and PI5P4K alpha inh -1.
Screening CCOC(=O)c1sc(N=NC2=C(O)CCCC2=O)c(C(=O)OCC)c1C returned PLK1 PBD block -16%, HP1b chromo inh inconclusive, JMJD2A Tudor inh 25µM*, BAZ2B inh 13µM*, G9a inh 14µM* and PI5P4K alpha inh -57*.
`COc1ccc(CNC(=O)CN2C(=O)COc3ccccc32)c(OC)c1` gave HP1b chromo inh 23%, JMJD2A Tudor inh -9%, BAZ2B inh 3% and G9a inh -2%[59 µM].
Screening Cc1cccc(Nc2nc(-c3ccc4c(c3)OCCO4)cs2)c1 returned PLK1 PBD block -8%, HP1b chromo inh -35%, JMJD2A Tudor inh inconclusive, BAZ2B inh 50µM*, G9a inh 7.9µM* and PI5P4K alpha inh -3.
`COc1cccc(-c2cc(NC=O)c3ncc(-c4cccc(C(=O)N(C)C)c4)n3c2)c1` gave PLK1 PBD block -24% and PI5P4K alpha inh -68*.
For Cc1cnc(CNc2ncnc3ccc(-c4ccc(N(C)C)cc4)cc23)cn1 the results were G9a inh -7%[0.501 µM].
CCOC(=O)c1cnn(-c2cccc(Cl)c2)c1C1CCN(C(=O)OC(C)(C)C)CC1 was read as HP1b chromo inh 61%, JMJD2A Tudor inh 5% and G9a inh 1%[59 µM].
`Cc1ccc2occ(CC(=O)N(Cc3ccc(N(C)C)cc3)C3CCS(=O)(=O)C3)c2c1` (stereo not drawn) gave HP1b chromo inh -19%, JMJD2A Tudor inh inconclusive, BAZ2B inh 45µM* and G9a inh 10µM*.
`C=CCN(C(=O)CCC(=O)Nc1cc(C)on1)C(C(=O)NC1CCCC1)c1ccc(OC)c(OC)c1` (stereo not drawn) gave PLK1 PBD block -8%, HP1b chromo inh 27%, JMJD2A Tudor inh -10%, BAZ2B inh 0%, G9a inh 7% and PI5P4K alpha inh -5.
`CCCCCCCCC1=NCCc2c1[nH]c1ccccc21` gave PLK1 PBD block 24µM*, HP1b chromo inh 22%, JMJD2A Tudor inh 22µM*, BAZ2B inh inconclusive, G9a inh 45µM* and PI5P4K alpha inh inconclusive.
Screening CC(C)(C)c1ccc(CS(=O)(=O)CC(O)CN2CCCC2=O)cc1 (stereo not drawn) returned PLK1 PBD block 34µM*, HP1b chromo inh 10%, JMJD2A Tudor inh -31%, BAZ2B inh -13%, G9a inh 15% and PI5P4K alpha inh -1.
COc1cccc(C(=O)/C=C/Nc2cc(C)ccc2O)c1 was read as PLK1 PBD block 3%, HP1b chromo inh 0%, JMJD2A Tudor inh 56µM*, BAZ2B inh inconclusive and G9a inh inconclusive.
For COC(=S)N/C(=N\S(=O)(=O)c1ccc(Cl)cc1)c1ccccc1 the results were PLK1 PBD block 24µM*, HP1b chromo inh -15%, JMJD2A Tudor inh -26%, BAZ2B inh -21%, G9a inh 25µM* and PI5P4K alpha inh -2.
`OCCN(CCO)c1ccc(C(c2ccccc2Cl)c2ccc(N(CCO)CCO)cc2Cl)c(Cl)c1` gave PLK1 PBD block 7%, HP1b chromo inh -14%, JMJD2A Tudor inh inconclusive, BAZ2B inh inconclusive, G9a inh 45µM* and PI5P4K alpha inh 0.
For O=C(Nc1ccc(S(=O)(=O)Nc2nccs2)cc1)c1ccc(F)c(S(=O)(=O)N2CCOCC2)c1 the results were PLK1 PBD block 8%, HP1b chromo inh 12%, JMJD2A Tudor inh -4%, BAZ2B inh -26%, G9a inh inconclusive and PI5P4K alpha inh -16.
Screening O=C(c1cc(S(=O)(=O)N2CCN(c3ccccc3)CC2)ccc1Cl)N1CCCCCCC1 returned PLK1 PBD block -7%, HP1b chromo inh 5%, JMJD2A Tudor inh -26%, BAZ2B inh -35%, G9a inh inconclusive and PI5P4K alpha inh 5.
Screening CCCSC1=N/C(=C\C=C\c2ccco2)C(=O)S1 returned PLK1 PBD block -19%, HP1b chromo inh 35µM*, JMJD2A Tudor inh 16µM*, BAZ2B inh 11µM*, G9a inh 14µM* and PI5P4K alpha inh -67*.
COc1ccc(-c2cc(C(=O)Nc3c(C(=O)c4ccc(C)cc4)oc4ccccc34)no2)cc1 was read as HP1b chromo inh 14%, JMJD2A Tudor inh -7%, BAZ2B inh 1% and G9a inh 0%[59 µM].
`C/C(=N\Nc1cc(C(F)(F)F)ccc1Cl)c1ccncc1` gave PLK1 PBD block -1%, HP1b chromo inh 35%, JMJD2A Tudor inh -11%, BAZ2B inh -15%, G9a inh 40µM* and PI5P4K alpha inh 5.
For O=C(CCCN1C(=O)/C(=C/c2ccccc2)SC1=S)Nc1ccc(C(=O)O)c(O)c1 the results were PLK1 PBD block inconclusive, HP1b chromo inh -12%[57 µM], JMJD2A Tudor inh inconclusive, BAZ2B inh inconclusive, G9a inh inconclusive and PI5P4K alpha inh -26.
Screening NS(=O)(=O)c1ccc(CCNCC(=O)N2CCC(Cc3ccccc3)CC2)cc1 returned PLK1 PBD block inconclusive, HP1b chromo inh -12%, JMJD2A Tudor inh -35%[11.4 µM], BAZ2B inh 56µM* and PI5P4K alpha inh 1.
Screening O=C1[C@H]2[C@H]3[C@H](O)[C@H](O)C/C(=N\OC[C@@H](O)COCc4ccco4)[C@@H]3CC[C@H]2C(=O)N1c1ccc(F)cc1F returned BAZ2B inh -33% and G9a inh 50µM*.
COc1ccc(C=NNc2ccc(S(=O)(=O)Nc3ccccc3C(=O)O)cc2[N+](=O)[O-])c(OC)c1 was read as PLK1 PBD block 30µM*, HP1b chromo inh 20µM*, JMJD2A Tudor inh 35µM* and PI5P4K alpha inh -70*.
`COc1ccc(NC(=O)CSc2ncc3c(n2)-c2ccccc2N(C)S3(=O)=O)cc1Cl` gave HP1b chromo inh 6%, JMJD2A Tudor inh -11%, BAZ2B inh 1% and G9a inh 2%[59 µM].
Screening Cc1[nH]n(-c2ccccc2)c(=O)c1S(=O)(=O)c1ccccc1 returned PLK1 PBD block -27%, HP1b chromo inh 33%, JMJD2A Tudor inh -27%, BAZ2B inh 42% and G9a inh 45µM*.
For O=C(N/N=C/c1ccncc1)c1cccs1 the results were PLK1 PBD block -2%, HP1b chromo inh 11%, JMJD2A Tudor inh -14%, BAZ2B inh -1%, G9a inh 11% and PI5P4K alpha inh -1.
`COc1ccc(C(=O)C2CCCN(C(=O)C3CCOCC3)C2)cc1OC` (stereo not drawn) gave PLK1 PBD block 3%, HP1b chromo inh 69%, JMJD2A Tudor inh -5%, BAZ2B inh -2%, G9a inh 9% and PI5P4K alpha inh -1.

High-throughput results from PubChem.
